# Measurements from PubChem BioAssay.
# Active and inactive are the calls of the source.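 Rule for the calls, unless noted: active = inhibition above 20% together with a positive visual image hit; inconclusive = visual image hit but inhibition not above 20%; inactive = no visual image hit.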
# Legend:
# [1] = inhibitors of TNFa-induced NFkB p65 translocation, primary screen, imaging, HUVEC, MLSMR starter and 10KST1 sets (AID 438); settings: HUVEC TNFa-induced p65 nuclear translocation; cell count: measured here: nuclei count (cytotoxicity indicator), at 2.08 µM; inhibition: at 2 µM, stronger effect = higher value, 0% TNFa-plus-vehicle, 100% no-TNFa wells;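 note: compound added about 3h40 before a 20 min TNFalpha stimulation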;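 for inhibition: signal is the nuclear over cytoplasmic p65 intensity ratio per well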
# [2] = reduction of polyQ htt aggregates in cells – imaging, exon1htt(103Q)mCFP cells, high-content imaging, primary screen (AID 483;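 active = visual image review flags a hit and inhibition of aggregation exceeds 20%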;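 note: compound exposure lasted 3 days before fixation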;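 for nuclei count: percent of the per-plate median nuclei count of sample wells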); settings: exon1htt(103Q)mCFP cell line, aggregate imaging, at 2 µM; inhibition of aggregation: stronger effect = higher value; nuclei count: measured here: cell count, toxicity
# [3] = endothelial E-selectin expression blockers – imaging, HUVEC, immunofluorescence, MLSMR starter and 10KST1 sets, primary screen (AID 487;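 active = visually confirmed hit in the image check and inhibition above 20%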;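 for inhibition: signal is fraction of cell area covered by stained E-selectin grains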;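 for nuclei count: 100% = median nuclei count of all wells on the same plate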); settings: HUVEC TNFalpha-induced E-selectin immunofluorescence imaging, at 2 µM; inhibition: stronger effect = higher value; nuclei count: measured here: cell number, toxicity
# [4] = target: Voltage-gated potassium channel subunit beta-2 (Rattus norvegicus) (UniProt P62483); assay: inhibitors of rat Kvbeta2 reductase activity – biochemical, NADPH fluorescence, primary screen (AID 622;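 active = fluorescence slope higher than the sample average by over 3 SD, cut at about -0.22 in these data, passing the limit was not always enough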;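 note: slope of raw intensity against log time taken from 70 to 1610 s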); settings: recombinant KvBeta, 4-cyanobenzaldehyde reduction, at 10 µM, stronger effect = higher value
# Voltage-gated potassium channel subunit beta-2 (Rattus norvegicus), sequence (P62483 whole entry, looked up): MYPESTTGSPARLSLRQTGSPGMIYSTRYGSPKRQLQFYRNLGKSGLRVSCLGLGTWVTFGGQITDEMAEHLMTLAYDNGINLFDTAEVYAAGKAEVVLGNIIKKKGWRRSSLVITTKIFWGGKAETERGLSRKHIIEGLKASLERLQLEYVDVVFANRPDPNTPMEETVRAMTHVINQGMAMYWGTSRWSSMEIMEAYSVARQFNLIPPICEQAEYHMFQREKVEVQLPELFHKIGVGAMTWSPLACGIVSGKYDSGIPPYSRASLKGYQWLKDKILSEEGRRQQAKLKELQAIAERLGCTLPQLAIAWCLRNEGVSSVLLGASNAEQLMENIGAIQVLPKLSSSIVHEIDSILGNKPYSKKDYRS
# [5] = target: Voltage-gated potassium channel subunit beta-2 (Rattus norvegicus) (UniProt P62483); assay: enhancers of rat Kvbeta2 NADPH turnover – biochemical, NADPH fluorescence, primary screen (AID 623;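 active = NADPH fluorescence slope more negative than the mean of all samples by about 3 SD, 99.7% confidence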;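 note: fluorescence intensity change per second fitted from 20 to 320 s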); settings: Recombinant KvBeta, NADPH fluorescence decrease slope, 10 min; at 10 µM; stronger effect = lower value
# [6] = target: Alpha-2C adrenergic receptor (Homo sapiens) (UniProt P18825); assay: compounds altering alpha2C-coupled GIRK flux – cell-based, HEK293 alpha2C/GIRK1/2, thallium flux, primary screen (AID 624;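 active = fluorescence slope after compound addition differing from the mean of all screened samples at 99.7% confidence, in either direction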;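 note: slope of fluorescence ratio to pre-addition baseline per second over 15 to 24 s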); settings: thallium flux BTC fluorescence, at 10 µM, actives lie on both sides
# Alpha-2C adrenergic receptor (Homo sapiens), sequence (P18825 whole entry, looked up): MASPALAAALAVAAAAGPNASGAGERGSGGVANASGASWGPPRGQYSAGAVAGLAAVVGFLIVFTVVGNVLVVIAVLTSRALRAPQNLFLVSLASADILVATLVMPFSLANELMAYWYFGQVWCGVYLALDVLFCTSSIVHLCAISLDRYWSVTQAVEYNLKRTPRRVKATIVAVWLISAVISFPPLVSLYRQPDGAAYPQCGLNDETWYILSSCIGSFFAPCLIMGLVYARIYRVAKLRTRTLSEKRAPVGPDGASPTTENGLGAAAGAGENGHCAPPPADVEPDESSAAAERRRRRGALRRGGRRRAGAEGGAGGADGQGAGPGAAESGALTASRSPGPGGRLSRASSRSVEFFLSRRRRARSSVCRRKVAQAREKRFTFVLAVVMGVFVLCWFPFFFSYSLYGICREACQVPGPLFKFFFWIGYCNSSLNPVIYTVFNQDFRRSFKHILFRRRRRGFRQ
# [7] = blockers of RIG-like receptor reporter activation – cell-based, Sendai virus stimulus, luciferase, 10K MLSCN set, TLR/RLR signaling modifier project, primary screen (AID 602276;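 active = inhibition at or above 50% at 10 µM; inactive = inhibition below 50%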;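 note: firefly luciferase from ISG56 promoter only with Renilla not read in this screen; 0% = Sendai virus plus DMSO and 100% = medium plus DMSO without virus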); settings: HEK293 RL24 IRF3 luciferase reporter, at 10 µM, stronger effect = higher value
# [8] = TLR3 IRF3 reporter activation blockers – cell-based, poly I:C stimulus, luciferase, 10K MLSCN set, primary screen (AID 602277;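 active = inhibition of the reporter signal at or above 50%; inactive = inhibition below 50%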); settings: HEK293-TLR3 RL24 IRF3 luciferase reporter, at 10 µM, stronger effect = higher value
Compound,cell count [1],inhibition [1],inhibition of aggregation [2],nuclei count [2] [%],inhibition [3],nuclei count [3] [%],fluorescence slope [4],NADPH fluorescence slope [5],slope [6],inhibition [7],inhibition [8]
CCCCCCn1c(SCC(=O)OC)nc2c1c(=O)[nH]c(=O)n2C,502,-5.9% (inactive),25.4% (inactive),71.7,5% (inactive),91.4,-0.42 (inactive),-5.2e-05 (inactive),0.00477 (inactive),9.4% (inactive),31.6% (inactive)
CN(C1CCS(=O)(=O)C1)S(=O)C12CC3CC(CC(C3)C1)C2 (stereo not drawn),150,23.1% (inactive),-16% (inactive),98,1.8% (inactive),95.7,-0.533 (inactive),-3.6e-05 (inactive),0.00528 (inactive),-4.43% (inactive),99.5% (active)
CCN(CC)CCCNS(=O)(=O)c1ccc(OC)cc1,460,0.5% (inactive),-18% (inactive),110,-61.5% (inactive),134,-0.429 (inactive),-0.000105 (inactive),0.00623 (inactive),13.6% (inactive),27.9% (inactive)
N#Cc1ccc(CSc2nnc(-c3cccs3)n2-c2ccccc2)cc1,369,-6% (inactive),-12.4% (inactive),99.1,-50% (inactive),120,-0.5 (inactive),9.2e-06 (inactive),0.00461 (inactive),-0.725% (inactive),2.95% (inactive)
CC(=O)CCc1c(C)[nH]c2ccccc2c1=O,360,9.1% (inactive),-8.9% (inactive),123,-3.8% (inactive),102,-0.523 (inactive),6.6e-05 (inactive),0.00588 (inactive),-9.69% (inactive),-2.97% (inactive)
COc1ccc(-n2nnnc2SCC(=O)N2CCOCC2)cc1,788,2.8% (inactive),9.1% (inactive),85.7,-9.3% (inactive),114,-0.525 (inactive),-4.9e-05 (inactive),0.00627 (inactive),2.03% (inactive),-10.7% (inactive)
S=c1[nH]nc(Cc2ccccc2)n1Cc1ccco1,769,-8% (inactive),3% (inactive),101,-2.6% (inactive),102,-0.499 (inactive),-7e-05 (inactive),0.00544 (inactive),5.02% (inactive),9.76% (inactive)
Cc1ccc(C)c(S(=O)(=O)NCc2cccnc2)c1,597,-0.6% (inactive),-6.9% (inactive),114,-89.8% (inactive),119,-0.467 (inactive),-5.5e-05 (inactive),0.00658 (inactive),141% (active),100% (active)
CN(C)S(=O)(=O)c1ccc(C(=O)NCc2cccs2)cc1,436,4.7% (inactive),6.5% (inactive),105,15.4% (inactive),125,-0.611 (inactive),-2.1e-05 (inactive),0.00652 (inactive),3.68% (inactive),3.16% (inactive)
COc1ccccc1NC(=O)CSC1CC(=O)N(c2ccc3c(c2)OCO3)C1=O (stereo not drawn),685,-3.4% (inactive),-2.5% (inactive),95.7,-109% (inactive),122,-0.622 (inactive),2.7e-05 (inactive),0.00433 (inactive),17.9% (inactive),21.8% (inactive)
Cc1ccc(-n2c3c(cc(C(=O)NC4CCSC4=O)c2=O)C(=O)CC(C)(C)C3)cc1 (stereo not drawn),294,7.2% (inactive),7% (inactive),100,-48.3% (inactive),97.9,-0.458 (inactive),-8.6e-06 (inactive),0.00353 (inactive),-0.246% (inactive),38.6% (inactive)
CCN(CC(=O)Nc1c(C(=O)OC)[nH]c2ccccc12)c1ccc2c(c1)OCO2,309,-2.1% (inactive),-25.6% (inactive),70.8,-53.3% (inactive),103,-0.376 (inactive),-6.7e-05 (inactive),0.00578 (inactive),20.2% (inactive),8.63% (inactive)
COc1ccc(-c2nnc(SCC(=O)c3cc(C)n(Cc4cccs4)c3C)o2)cc1,497,-13.7% (inactive),-13.1% (inactive),97.7,-129% (inactive),161,-0.559 (inactive),5.5e-05 (inactive),0.00615 (inactive),-5.7% (inactive),-11.8% (inactive)
CC1=C(C(=O)OC2CCCCC2)C(c2ccc(C)o2)C2=C(CC(C)(C)CC2=O)N1 (stereo not drawn),493,-2.4% (inactive),3.3% (inactive),122,-13.3% (inactive),112,-0.25 (inactive),-1.1e-05 (inactive),0.0052 (inactive),7.33% (inactive),29.1% (inactive)
COc1ccc(C(=O)N2CCSC2=S)cc1OC,677,-19.3% (inactive),-13.4% (inactive),97.5,55.8% (inactive),82.9,-0.457 (inactive),-2.6e-05 (inactive),0.00338 (inactive),4.55% (inactive),15% (inactive)
COc1ccc(N(C)C(=O)CCS(=O)(=O)c2cccc3nonc23)c(OC)c1,557,-1.4% (inactive),-17.3% (inactive),121,-18.3% (inactive),125,-0.488 (inactive),-0.000205 (inactive),0.00467 (inactive),4.07% (inactive),16.9% (inactive)
COc1ccccc1NC(=O)C(C)NS(=O)(=O)c1ccc(F)cc1 (stereo not drawn),331,2.8% (inactive),-6.8% (inactive),108,-22.4% (inactive),100,-0.476 (inactive),-3.4e-05 (inactive),0.00634 (inactive),3.7% (inactive),46.5% (inactive)
CCCCn1c(NCCC)nc2c1c(=O)[nH]c(=O)n2C,383,-6.2% (inactive),-0.7% (inactive),114,-38% (inactive),124,-0.402 (inactive),-0.000106 (inactive),0.00598 (inactive),16% (inactive),29.1% (inactive)
O=C(O)c1ccc(COc2ccc(Cl)cc2)o1,262,-3.3% (inactive),10.6% (inactive),81,-24% (inactive),88.3,-0.49 (inactive),-3e-05 (inactive),0.00685 (inactive),-14.7% (inactive),-60.9% (inactive)
CCOc1ccc(C2CC(c3cccc(OC)c3)Nc3nc(N)nn32)cc1 (stereo not drawn),562,5.4% (inactive),15.4% (inactive),100,36.3% (inactive),97.4,-0.619 (inactive),7.9e-07 (inactive),0.00629 (inactive),-7.71% (inactive),-1.03% (inactive)
O=C(COc1ccccc1Cl)NCc1ccco1,310,-13% (inactive),7.5% (inactive),92.3,-27.9% (inactive),115,-0.488 (inactive),-3e-05 (inactive),0.00673 (inactive),-22.9% (inactive),-43.3% (inactive)
CC(C)[C@H](NC(=O)OC(C)(C)C)c1nnc(SCc2cccc(F)c2)o1,859,0% (inactive),15.1% (inactive),101,-63.9% (inactive),122,-0.46 (inactive),-4.1e-06 (inactive),0.00385 (inactive),9.92% (inactive),19.5% (inactive)
CC1CCCCN1C(=O)Cn1nnc(-c2cccnc2)n1 (stereo not drawn),493,8% (inactive),-12% (inactive),93.1,-23.4% (inactive),95.3,-0.485 (inactive),-4.8e-05 (inactive),0.00445 (inactive),9.95% (inactive),16.3% (inactive)
COc1ccc(Nc2ncnc3c2cnn3-c2ccccc2)cc1OC,761,-15.1% (inactive),-26.1% (inactive),84.3,-10% (inactive),103,-0.366 (inactive),1.2e-05 (inactive),0.00554 (inactive),-10.2% (inactive),-29.8% (inactive)
O=C(Cn1cc2c(n1)CCCCC2)N1CCc2ccccc2C1,670,12% (inactive),15.4% (inactive),88.6,27.7% (inactive),85.1,-0.631 (inactive),1.4e-05 (inactive),0.0057 (inactive),-16% (inactive),-17.6% (inactive)
CCOC(=O)C1=C(C)NC2=C(C(=O)CC(C)(C)C2)C1c1ccc(N(C)C)cc1 (stereo not drawn),368,-7.9% (inactive),26.1% (inactive),104,-27.4% (inactive),116,-0.491 (inactive),-8.1e-05 (inactive),0.00676 (inactive),-2.32% (inactive),2.28% (inactive)
Cc1nc2c(-c3ccccc3)c(C)nn2c(C)c1CCC(=O)NCc1ccco1,545,-1.1% (inactive),-8.9% (inactive),84.3,-61.2% (inactive),102,-0.584 (inactive),1.5e-05 (inactive),0.00663 (inactive),9.03% (inactive),31.1% (inactive)
Cc1nc(N)[nH]c(=O)c1CCC(=O)OCC(C)C,587,-22.7% (inactive),5.9% (inactive),80,-61.2% (inactive),97,-0.507 (inactive),-4.8e-06 (inactive),0.00627 (inactive),6.72% (inactive),32.1% (inactive)
